# Test results taken from publication PMC8384837, “Expanding the binding specificity for RNA recognition by a PUF domain”.
# Changes are numbered by the printed parent chain.
# Key:
# Assay in all cases: yeast three-hybrid, YBZ-1, SC-Leu-His + 0.5 mM 3-AT, 4 days
# Conditions in all cases: tags: N-Gal4 AD-HA kept; label: inside an RPR1-promoter hybrid RNA with tandem MS2 sites; ssRNA
# PUM1 PUF domain R5-PRL = PUM1 PUF domain R5-PRL (Homo sapiens, UniProt Q14671 828-1176, C1007P;Q1011L)
# How it was run: (§1)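 Matching RNA elements and Pumilio-1 PUF domain libraries, randomized at the three base-contacting residues of every repeat, were co-expressed from a centromeric plasmid in strain YBZ-1 (LexA–MS2 coat fusion, HIS3 reporter). The repeat regions were PCR-amplified and Illumina-sequenced from cells grown four days on SC-Leu (input) or SC-Leu-His + 0.5 mM 3-AT (selection). The interaction score is the log change in variant frequency from input to selection. It is computed in log2, with a pseudocount of 1 for absent variants.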
# PUM1 PUF domain R5-RKT = PUM1 PUF domain R5-RKT (Homo sapiens, UniProt Q14671 828-1176, C1007R;R1008K;Q1011T)
# How it was run: as §1
# PUM1 PUF domain R5-RNC = PUM1 PUF domain R5-RNC (Homo sapiens, UniProt Q14671 828-1176, C1007R;R1008N;Q1011C)
# How it was run: as §1
# PUM1 PUF domain R6-RFI = molecular target: T1, PUM1 PUF domain R6-RFI (Homo sapiens, UniProt Q14671 828-1176, N1043R;Y1044F;Q1047I)
# T1 sequence: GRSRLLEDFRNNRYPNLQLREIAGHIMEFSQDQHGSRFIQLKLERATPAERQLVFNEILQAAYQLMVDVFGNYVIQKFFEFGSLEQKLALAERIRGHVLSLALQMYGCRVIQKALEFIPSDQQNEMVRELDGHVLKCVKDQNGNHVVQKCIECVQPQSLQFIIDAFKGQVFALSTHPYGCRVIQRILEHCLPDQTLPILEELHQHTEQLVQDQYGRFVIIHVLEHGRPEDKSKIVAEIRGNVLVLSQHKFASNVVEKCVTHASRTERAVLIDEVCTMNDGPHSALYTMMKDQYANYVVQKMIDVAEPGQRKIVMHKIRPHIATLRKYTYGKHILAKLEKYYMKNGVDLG
# How it was run: as §1
# PUM1 PUF domain R6-GYM = molecular target: T2, PUM1 PUF domain R6-GYM (Homo sapiens, UniProt Q14671 828-1176, N1043G;Q1047M)
# T2 sequence: T1 sequence with R216G, F217Y, I220M
# How it was run: as §1
# PUM1 PUF domain R2-CYP = PUM1 PUF domain R2-CYP (Homo sapiens, UniProt Q14671 828-1176, N899C;Q903P)
# How it was run: as §1
# PUM1 PUF domain R2-RRS = PUM1 PUF domain R2-RRS (Homo sapiens, UniProt Q14671 828-1176, N899R;Y900R;Q903S)
# How it was run: as §1
# PUM1 PUF domain R7-GTS = PUM1 PUF domain R7-GTS (Homo sapiens, UniProt Q14671 828-1176, S1079G;N1080T;E1083S)
# How it was run: as §1
# PUM1 PUF domain R5-SNN = PUM1 PUF domain R5-SNN (Homo sapiens, UniProt Q14671 828-1176, C1007S;R1008N;Q1011N)
# How it was run: as §1
# PUM1 PUF domain R4-SHF = PUM1 PUF domain R4-SHF (Homo sapiens, UniProt Q14671 828-1176, N971S;Q975F)
# How it was run: as §1
sequence,measurement,setting,value
GGCUAGAACUAGUGGAUCCCCCGGCGCCCGGCGGCUCGAGCCCGGGUAAGUGUCAAUAGUCUGCAUGCCGCCGGGCGCCAUGCCUGCAGGUCGACUCUAGAAAACAUG,binding signal,PUM1 PUF domain R5-PRL,0.34 log2 enrichment (interaction score)
same,binding signal,PUM1 PUF domain R5-RKT,2.84 log2 enrichment (interaction score)
same,binding signal,PUM1 PUF domain R5-RNC,3.93 log2 enrichment (interaction score)
GGCUAGAACUAGUGGAUCCCCCGGCGCCCGGCGGCUCGAGCCCGGGUAAGUGUAAAUAGUCUGCAUGCCGCCGGGCGCCAUGCCUGCAGGUCGACUCUAGAAAACAUG,binding signal,PUM1 PUF domain R5-PRL,3.53 log2 enrichment (interaction score)
same,binding signal,PUM1 PUF domain R6-RFI,2.68 log2 enrichment (interaction score)
same,binding signal,PUM1 PUF domain R5-RNC,1.15 log2 enrichment (interaction score)
same,binding signal,PUM1 PUF domain R6-GYM,3.33 log2 enrichment (interaction score)
GGCUAGAACUAGUGGAUCCCCCGGCGCCCGGCGGCUCGAGCCCGGGUAAGUGUAAAAAGUCUGCAUGCCGCCGGGCGCCAUGCCUGCAGGUCGACUCUAGAAAACAUG,binding signal,PUM1 PUF domain R2-CYP,5.81 log2 enrichment (interaction score)
same,binding signal,PUM1 PUF domain R2-RRS,1.22 log2 enrichment (interaction score)
GGCUAGAACUAGUGGAUCCCCCGGCGCCCGGCGGCUCGAGCCCGGGUAAGUUUAAAUAGUCUGCAUGCCGCCGGGCGCCAUGCCUGCAGGUCGACUCUAGAAAACAUG,binding signal,PUM1 PUF domain R7-GTS,2.61 log2 enrichment (interaction score)
GGCUAGAACUAGUGGAUCCCCCGGCGCCCGGCGGCUCGAGCCCGGGUAAGUGUUAAUAGUCUGCAUGCCGCCGGGCGCCAUGCCUGCAGGUCGACUCUAGAAAACAUG,binding signal,PUM1 PUF domain R5-PRL,4.51 log2 enrichment (interaction score)
same,binding signal,PUM1 PUF domain R5-SNN,4.07 log2 enrichment (interaction score)
GGCUAGAACUAGUGGAUCCCCCGGCGCCCGGCGGCUCGAGCCCGGGUAAGUGUACAUAGUCUGCAUGCCGCCGGGCGCCAUGCCUGCAGGUCGACUCUAGAAAACAUG,binding signal,PUM1 PUF domain R4-SHF,5.41 log2 enrichment (interaction score)
GGCUAGAACUAGUGGAUCCCCCGGCGCCCGGCGGCUCGAGCCCGGGUAAGUGUAAAGAGUCUGCAUGCCGCCGGGCGCCAUGCCUGCAGGUCGACUCUAGAAAACAUG,binding signal,PUM1 PUF domain R2-CYP,2.3 log2 enrichment (interaction score)
same,binding signal,PUM1 PUF domain R2-RRS,2.87 log2 enrichment (interaction score)
